In assay [1] the target is Calcium and integrin-binding protein 1 (Homo sapiens) (UniProt Q99828). Kind of assay: Primary qHTS for Identification of Calcium Integrin Binding Protein 1 (CIB1) Competitor (AID 1508620).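 Note: GST tagged CIB1 binding a fluorescein labelled alphaIIb integrin peptide tracer; top concentration of the series differs between compounds.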 Particulars: CIB1-GST / FITC-alphaIIb peptide fluorescence polarization; series mostly up to 114 µM. The method, boiled down: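 CIB1-GST (1 uM final) and compound incubated 15 min at room temperature before adding FITC-alphaIIb peptide tracer (100 nM final). Competition for binding read by fluorescence polarization (ex 480, em 540) after another 15 min at room temperature.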
Chain of Calcium and integrin-binding protein 1 (Homo sapiens) (Q99828 whole entry, looked up): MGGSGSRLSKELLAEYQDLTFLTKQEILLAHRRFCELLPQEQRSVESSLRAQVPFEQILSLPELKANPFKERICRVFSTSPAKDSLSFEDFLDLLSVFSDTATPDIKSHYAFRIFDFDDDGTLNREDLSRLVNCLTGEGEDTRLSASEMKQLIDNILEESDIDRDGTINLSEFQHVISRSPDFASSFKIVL
A general note: qHTS replaces the single test concentration by a dilution series.

The target in assay [2] is Cytochrome P450 2D6 (Homo sapiens) (UniProt P10635). Kind of assay: Cytochrome P450 family 2 subfamily D member 6 (CYP2D6) small molecule antagonists: luciferase biochemical (cell-free) qHTS assay (AID 1645840; active = well fitted curve in the direction sought with a large enough effect in the repeat runs; an effect the other way counts as inactive or inconclusive; note: nearly all actives have a fitted effect of over 55% in size; note: potency is the fitted concentration of half-maximal effect). Particulars: P450-Glo CYP2D6 enzyme, luciferin luminescence, 1 h; series mostly up to 57.4 µM. The procedure, abridged: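 P450-Glo CYP2D6 system: proluciferin substrate converted by enzyme to luciferin, read by luminescence proportional to activity. Enzyme-substrate mix with compound 10 min at room temperature, then NADPH regeneration 1 h before detection reagent.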
Chain of Cytochrome P450 2D6 (Homo sapiens) (P10635 whole entry, looked up): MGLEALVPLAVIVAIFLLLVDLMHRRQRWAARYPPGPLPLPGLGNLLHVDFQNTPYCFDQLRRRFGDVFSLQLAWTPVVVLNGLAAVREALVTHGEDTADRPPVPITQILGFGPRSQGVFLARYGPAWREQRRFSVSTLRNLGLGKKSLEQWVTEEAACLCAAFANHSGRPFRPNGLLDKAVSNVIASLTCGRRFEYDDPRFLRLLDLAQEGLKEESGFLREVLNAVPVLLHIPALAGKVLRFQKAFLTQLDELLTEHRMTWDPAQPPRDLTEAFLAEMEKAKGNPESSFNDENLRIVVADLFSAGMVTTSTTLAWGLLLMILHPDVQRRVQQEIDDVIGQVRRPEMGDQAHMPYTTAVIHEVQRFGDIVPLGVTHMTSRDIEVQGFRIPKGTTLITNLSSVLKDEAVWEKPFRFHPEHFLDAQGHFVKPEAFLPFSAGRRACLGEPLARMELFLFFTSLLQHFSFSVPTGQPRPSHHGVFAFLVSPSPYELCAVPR

Assay [3] concerns the target Cytochrome P450 2C9 (Homo sapiens) (UniProt P11712). Kind of assay: Cytochrome P450 family 2 subfamily C member 9 (CYP2C9) small molecule antagonists: luciferase biochemical (cell-free) qHTS assay (AID 1645842; active = well fitted curve in the direction sought with a large enough effect in the repeat runs; an effect the other way counts as inactive or inconclusive; note: nearly all actives have a fitted effect of over 55% in size; note: potency is the fitted concentration of half-maximal effect). Particulars: P450-Glo CYP2C9 enzyme assay, luciferin luminescence; series mostly up to 57.4 µM. The procedure, abridged: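 P450-Glo CYP2C9 system: proluciferin substrate with enzyme in mix containing 0.4% BSA, 10 min at room temperature, then NADPH regeneration solution added and incubated 1 h at 37C. Detection reagent stopped reaction; luminescence read after 20 min as RLU.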

A short description of assay [4]: Primary qHTS for inhibitors of nuclear receptor binding SET domain protein 2 (NSD2) in an isogenic RCH-ACV NSD2 p.E1099K mutant (9B) (AID 1645876). Note: nearly all actives have a fitted effect of over 70% in size. Note: potency is the fitted concentration of half-maximal effect. Particulars: RCH-ACV (leukaemia line) NSD2 E1099K (9B) viability, CellTiter-Glo, 72 h; series mostly up to 44.9 µM.
Assay [5] deals with N-terminal Xaa-Pro-Lys N-methyltransferase 1 (Homo sapiens) (UniProt Q9BV86). Kind of assay: Confirmatory qHTS for Inhibitors of N-terminal methyltransferase 1 (NTMT1): MTaseGlo Assay (AID 1645874). Note: potency is the fitted concentration of half-maximal effect; nearly all actives have a fitted effect of over 65% in size. Particulars: NTMT1 enzyme, MTase-Glo SAH luminescence; series mostly up to 100 µM. The procedure, abridged:
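SPKRIA peptide at 1 uM was methylated by 125 nM NTMT1 using 100 uM SAM over 30 min at room temperature, following a 15 min compound preincubation. Product SAH was detected luminescently.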

29 molecules from PubChem BioAssay (NCATS) can be followed below.

The structures appear in SMILES notation. Where “and” joins values, the source holds several entries; their conditions need not be identical. Identical values can stand only once. Records with an inconclusive call do not appear. The source holds several records for some structures; these can differ, active in one and inactive in another. Calls of active or inactive are those of the source. Unless noted, calls come from the whole dose curve; as a rule, active = well fitted curve in the direction sought with a large enough effect; inconclusive = small, poorly fitted or top-dose-only effect, or another doubt; inactive = no such curve, though single readings can be large; an effect the other way counts as inactive or inconclusive.

Chain of Cytochrome P450 2C9 (Homo sapiens) (P11712 whole entry, looked up): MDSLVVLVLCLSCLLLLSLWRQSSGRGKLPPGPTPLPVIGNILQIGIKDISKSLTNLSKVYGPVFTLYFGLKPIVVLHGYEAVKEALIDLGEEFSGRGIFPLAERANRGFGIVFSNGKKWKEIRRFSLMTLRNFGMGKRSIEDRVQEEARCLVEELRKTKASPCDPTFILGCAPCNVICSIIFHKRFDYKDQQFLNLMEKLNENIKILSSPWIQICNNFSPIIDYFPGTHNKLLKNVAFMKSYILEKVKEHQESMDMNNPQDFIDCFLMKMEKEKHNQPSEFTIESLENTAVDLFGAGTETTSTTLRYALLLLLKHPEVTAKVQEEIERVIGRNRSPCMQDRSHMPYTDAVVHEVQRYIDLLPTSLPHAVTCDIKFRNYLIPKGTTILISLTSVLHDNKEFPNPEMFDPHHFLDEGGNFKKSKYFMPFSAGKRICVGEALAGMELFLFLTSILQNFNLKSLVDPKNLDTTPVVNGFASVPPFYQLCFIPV
Chain of N-terminal Xaa-Pro-Lys N-methyltransferase 1 (Homo sapiens) (Q9BV86 whole entry, looked up): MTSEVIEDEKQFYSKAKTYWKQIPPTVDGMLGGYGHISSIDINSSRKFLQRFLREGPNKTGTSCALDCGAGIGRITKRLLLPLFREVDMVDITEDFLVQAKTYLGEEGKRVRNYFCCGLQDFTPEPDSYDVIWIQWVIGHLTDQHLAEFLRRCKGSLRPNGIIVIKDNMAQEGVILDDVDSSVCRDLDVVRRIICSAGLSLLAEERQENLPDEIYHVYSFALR

In the case of `CNCc1ccc(-c2cc(-c3nc(-c4ccc(S(=O)(=O)C(C)C)cc4)cnc3N)on2)cc1`, the Potency result in assay [1] and in assay [2] was “inactive” throughout. Moreover, the Potency in assay [3] was 2.13 µM (active); in assay [4], 183 nM (active) and 83.3 nM (active).
As for `N#Cc1ccc2[nH]cc(CCCCN3CCN(c4ccc5oc(C(N)=O)cc5c4)CC3)c2c1`, the Potency entry in assay [1] is “inactive”. For the same molecule, the Potency in assay [2] is 4.77 µM (active); in assay [3] it was 13.5 µM (active); in assay [4], 14.5 µM (active).
For `Cn1cc(-c2ccc3nnc(Sc4ccc5nn(C)cc5c4)n3n2)cn1` the same measures were “inactive”, “inactive”, 4.77 µM (active) and “inactive”.
Take `Cc1nc(C)c(-c2ccc(C3CCC(CC(=O)O)CC3)cc2)nc1C(N)=O` (centres undefined): the Potency entry in assay [1], in assay [2], in assay [3] and in assay [4] was “inactive” each time.
Regarding `O=C(c1cccc(Cl)c1F)N1CCN(Cc2cccc(Nc3nccs3)n2)CC1`, the Potency result in assay [1] was “inactive”. The Potency is 1.69 µM (active) in assay [2], 3.38 µM (active) in assay [3] and 0.817 µM (active) in assay [4].
In the case of `c1ccc(-c2ncc(CN3CCN(c4ncccn4)CC3)[nH]2)cc1`, the Potency entry in assay [1] and in assay [4] was “inactive” throughout. The Potency was 0.952 µM (active) in assay [2] and 2.13 µM (active) in assay [3].
On to `COc1ccccc1Oc1ccc(N(Cc2cccnc2)S(=O)(=O)CC(F)(F)F)cc1`, for which the Potency result in assay [1] and in assay [4] was “inactive” throughout. Moreover, the Potency in assay [2] is 13.5 µM (active); in assay [3] it was 1.9 µM (active).
For `O=C(Nc1ccc(S(=O)(=O)Nc2ccccc2Cl)c(Cl)c1)c1ccccn1`, the Potency entry in assay [1], in assay [2] and in assay [4] was “inactive” each time. Further, the Potency in assay [3] was 0.674 µM (active).
Turning to `CN(CCc1ccc(Nc2ncc(-c3cccnc3)s2)cc1)Cc1ccccc1`, in assay [1], the Potency result is “inactive”. Besides, the Potency in assay [2] was 1.2 µM (active); in assay [3], 12 µM (active); in assay [4] it was 8.17 µM (active).
With `CN1CCc2nc(C(=O)N[C@@H]3C[C@@H](C(=O)N(C)C)CC[C@@H]3NC(=O)C(=O)Nc3ccc(Cl)cn3)sc2C1`, the Potency entry in assay [1], in assay [2], in assay [3] and in assay [4] was “inactive” in each case.
As to `CC(C)C(CO)Nc1nc(Nc2ccc(C(=O)O)c(Cl)c2)c2ncn(C(C)C)c2n1` (centres undefined), the Potency entry in assay [1], in assay [2] and in assay [4] was “inactive” in each case.
Turning to `COCCOc1ccc(N2CCN(CCn3ncc4c3nc(N)n3nc(-c5ccco5)nc43)CC2)cc1`, the Potency entry in assay [1], in assay [2], in assay [3] and in assay [4] was “inactive” each time.
As for `Cc1ccc(C(=O)Nc2noc3ccccc23)cc1`, the Potency entry in assay [1] and in assay [4] was “inactive” throughout. The Potency in assay [2] was 7.56 µM (active); in assay [3], 16.9 µM (active).
For the molecule `CC(Oc1ccc2[nH]nc(/C=C/c3cnn(CCO)c3)c2c1)c1c(Cl)cncc1Cl` (centres undefined), in assay [1], the Potency entry was “inactive”. Moreover, the Potency in assay [2] was 2.39 µM (active); in assay [3], 0.536 µM (active); in assay [4] it was 0.115 µM (active).
As to `COc1ccc(C2(O)CCC(N3CC[C@@H](NC(=O)CNC(=O)c4cccc(C(F)(F)F)c4)C3)CC2)cn1` (some centres undefined), the Potency entry in assay [1], in assay [3] and in assay [4] was “inactive” throughout. In assay [2], the Potency was 10.7 µM (active).
For the molecule `CCCNc1ccc2ncc(-c3ccc4[nH]ncc4c3)n2n1`, the Potency entry in assay [1] and in assay [2] was “inactive” each time. The Potency was 8.91 µM (active) in assay [5] and 0.258 µM (active) in assay [4].
For the molecule `CN(C)c1nc(NC2CCC(NCCc3ccc(Br)cc3OC(F)(F)F)CC2)nc2ccccc12` (centres undefined), the Potency entry in assay [1] is “inactive”. Also, the Potency in assay [2] is 2.68 µM (active); in assay [3], 7.56 µM (active); in assay [4], 3.65 µM (active).
For the molecule `CCCN1CCN(c2ccc(C(=O)NC3(C(=O)NCC#N)CCCCC3)cc2)CC1`, the Potency result in assay [1], in assay [2], in assay [3] and in assay [4] was “inactive” throughout.
As to `NC1CCC(Nc2cc(-c3cccc(NCc4cccc(F)c4)n3)c(Cl)cn2)CC1` (centres undefined), the Potency result in assay [1] is “inactive”. The Potency was 15.1 µM (active) in assay [2] and 0.0817 µM (active) in assay [4].
As to `COc1cc(NC(=O)Nc2cccc(CNC(=O)O[C@H]3CCOC3)c2)ccc1-c1cnco1`, the Potency entry in assay [1] is “inactive”. Moreover, the figures for the Potency in assay [2], in assay [3] and in assay [4] were 0.338 µM (active), 0.0379 µM (active) and 0.459 µM (active), respectively.
For the molecule `Cc1ccc(NC(=O)C(=O)NC2CC(C)(C)NC(C)(C)C2)cc1`, the Potency entry in assay [1], in assay [2], in assay [3] and in assay [4] was “inactive” throughout.
As for `Cc1cccc(/C=N/Nc2cc(N3CCOCC3)n3nc(-c4ccncc4)cc3n2)c1`, the Potency result in assay [1] was “inactive”. Further, the Potency was 3.79 µM (active) in assay [2], 1.34 µM (active) in assay [3] and 0.578 µM (active) in assay [4].
In the case of `CNC(=O)c1cccc(-c2ccc3c(N4CCOC[C@@H]4C)nc(N4CCOC[C@@H]4C)nc3n2)c1`, the Potency result in assay [1] is “inactive”. The Potency result in assay [2] is “inactive and 15.1 µM (active)”; in assay [3], 12 µM (active) and 10.7 µM (active); in assay [4], 129 nM (active) and 326 nM (active) and 148 nM (active).
With `CC(C)(C)Nc1nc2cc(Cl)c(Cl)cc2nc1S(C)(=O)=O`, in assay [1], the Potency entry is “inactive”. Also, the figures for the Potency in assay [2], in assay [3] and in assay [4] were 6.01 µM (active), 5.35 µM (active) and 1.29 µM (active), respectively.
With `CCNC(=O)Nc1ncc(-c2cc(-c3c(C)cc(OC)cc3C)nc(-c3cnccn3)n2)s1`, the Potency result in assay [1] and in assay [4] was “inactive” each time. Also, the Potency in assay [2] was 8.49 µM (active); in assay [3] it was 3.79 µM (active).
On to `CCOc1cc(CC(=O)NC(CC(C)C)c2ccccc2N2CCCCC2)ccc1C(=O)O` (centres undefined), for which the Potency result in assay [1], in assay [2], in assay [3] and in assay [4] was “inactive” throughout.
Consider `O=C(CCCCN1CCOCC1)Nc1ccc(-c2cccnc2)cc1`, for which the Potency result in assay [1], in assay [3] and in assay [4] was “inactive” in each case. The Potency in assay [2] was 6.01 µM (active).
`N#Cc1ccc(-c2cnc3[nH]cc(NC(=O)c4cccnc4)c3c2)cc1`: the Potency result in assay [1] and in assay [2] was “inactive” in each case. The Potency is 2.68 µM (active) in assay [3] and 7.28 µM (active) in assay [4].
On to `O=C(c1ccccc1)c1ccc2nc(NC(=O)c3csc(C4CCN(c5ncnc6ccsc56)CC4)n3)[nH]c2c1`, for which the Potency entry in assay [1] and in assay [2] was “inactive” in each case. The Potency in assay [3] was 9.52 µM (active); in assay [4], 3.25 µM (active).
